The source of these data is ChEMBL document CHEMBL1201862, “PubChem BioAssay data set” (2004).

SMILES strings stand for the structures. Hit rate of the full screen: of about 300,000 compounds, about 3,700 (1.2%) were called active. Inconclusive results (about 20%) are left out. The calls are words filed in the database; no cut-off is given here. The sample as a whole holds a higher share of actives than the screen did.

For this assay, the system named is HEK293. Put plainly: qHTS for Inhibitors of binding or entry into cells for Lassa Virus. [Related pubchem assays (depositor defined):AID463114, AID540249]. Format: functional, Homo sapiens. To be noted: read-out: Potency. In general terms: qHTS replaces the single test concentration by a dilution series.
In the case of `C[C@@H]1O[C@@H](O[C@H]2C[C@@H](O)[C@]3(CO)[C@H]4[C@H](O)C[C@]5(C)[C@@H]([C@@H]6COC(=O)C6)CC[C@]5(O)[C@@H]4CC[C@]3(O)C2)[C@H](O)[C@H](O)[C@H]1O` [DIHYDROOUABAIN], the AC50 is 1.58 µM (active).
